“And” between values parts separate entries of the source, which are not always exact repeats. Equal values may be shown once. About 83,000 compounds went through this panel and 20% of them were active in at least one assay; those are over-represented in the sample as a whole.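 Testing used 96-well plates and a 48-hour single-concentration exposure. Example: -40 means 40% of the starting cells died.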 A number with no mark means an inactive call. The source made the active and inactive calls.
tested on: ACHN renal; test: NCI-60 one-dose screen, 48 h (100 = growth as untreated, 0 = no growth, -100 = all killed); details: 10 µM
Method: Growth inhibition of the ACHN human tumor cell line is measured as a screen for anti-cancer activity. Cells are grown in 96 well plates and exposed to the test compound for 48 hours. Compounds are tested at a single concentration, which is 10^-5 M for most compounds. The reported endpoint is percent growth (GI% or GIPRCNT), where numbers from 0 - 100% represent growth inhibition, and numbers from -100% - 0 represent cell death. For example, a value of 40 represents 60% growth inhibition. A value of 0 means no net growth occurred over the course of the experiment. A value of -40 indicates 40% of cells at the beginning of the experiment died by the end of the experiment. A value of -100 means all cells are dead at the end of the experiment.
NCI-60 Human Tumor Cell Lines Screen was performed using the standard one-dose NCI protocol, which is described in more detail at https://dtp.cancer.gov/discovery_development/nci-60/default.htm.
Compounds with GIPRCNT values below 10 were considered active. Activity score was based on GIPRCNT using the following formula: […]
Score is 0 for GIPRCNT values of 100 or above, 50 for GIPRCNT values of 0, and 100 for GIPRCNT values of -100.

SMILES | growth
O=C(O)c1c(Cl)c(Cl)c(Cl)c(Cl)c1-c1c2cc(I)c(=O)c(I)c-2oc2c(I)c(O)c(I)cc12 | 100% and 98.7% and 89.6%
O=C(Nc1cccc(Br)c1)Oc1cccc2cccnc12 | 103%

same assay, conditions: 10 µM unless noted

SMILES | growth
COC(=O)c1nc(=S)[nH]c(C(=O)OC)c1C(=O)c1ccc2ccccc2c1 | 101%
CC(C)(C)CC(C)(C)c1ccc(OCCSC(=N)N)cc1 | 69.1%
Nc1ncnc2c1ncn2C1OC(CO)C(O)C1O (stereo not given) | 111% and 84.1% and 98.9%
S=C(NCCNC(=S)[S][Sn]([c]1ccccc1)([c]1ccccc1)[c]1ccccc1)[S][Sn]([c]1ccccc1)([c]1ccccc1)[c]1ccccc1 | -100% (active)
O=C1c2cccnc2-c2nccc3c2c1nc1cc(Br)ccc13 | -72.9% (active) and -92.1% (active)
C1=C(c2ccccc2)C(c2ccc(OCCN3CCCCC3)cc2)Oc2ccccc21 (stereo not given) | 71.5%
Nc1nc(N)c2nc(CNc3ccc(C(=O)NC(CCC(=O)O)C(=O)O)cc3)cnc2n1 (stereo not given) | 19.4%
O=C1C2=C(Nc3cc([N+](=O)[O-])ccc3N2)OC1c1c2ccccc2cc2ccccc12 (stereo not given) | 51.4%
O=Nc1ccccc1N=O | 84.5%
Cn1c2c(c3ccccc31)CCN1C[C@@H]3CCCC[C@H]3C[C@@H]21 | 30.4%
CCOC(=O)/C(=C\c1ccc(-c2ccccc2)cc1)C(C)=O | 104%
CN1c2ccccc2C(C)(C)C12C=Cc1cc(O)ccc1O2 (stereo not given) | 73.3%
COc1ccccc1/C=C\C(=O)c1ccccc1 | 77%
N#CC1C(=O)SC2c3ccccc3C(=O)c3ccccc3C12 (stereo not given) | 114%
OC(CNc1ccnc2cc(Cl)ccc12)CNc1ccnc2cc(Cl)ccc12 | 99%
O=C(Nc1cccc(Br)c1)Oc1ccc(Cl)c2cccnc12 | 10.1% [100 µM]
CCC(=O)Sc1ccccc1C(=O)Nc1ccc(Cl)cc1 | 73.2%
Cc1ccc2nc(C[n+]3ccc4ccccc4c3)ccc2c1 | 101%

SMILES | growth
c1ccc2c(c1)Nc1cc3ccccc3cc1N2 | 27%
O=C(/C=C/C=C/c1ccccc1)c1ccco1 | 107%
CCCCCCC(C)c1ccccc1O (stereo not given) (tested in a mixture with another compound) | 110%
CCCCCCCCCCCCCCCCN(CC)CC | -57.4% (active)
C=C(Cl)C(=NC(C)(C)C)Nc1ccccc1C | 91%
O=C(CC1(O)C(=O)Nc2c(Cl)ccc(Cl)c21)c1ccc(Cl)cc1Cl (stereo not given) | 107%
Oc1c(Br)c(Br)c(O)c(Br)c1Br | -33.2% (active)
CN(C)c1ccc(C(=C2C=CC(=[N+](C)C)C=C2)c2ccc(N(C)C)cc2)cc1 (tested in a mixture with another compound) | -98.6% (active)
CCC1OC(OC)C=CC1=O (stereo not given) | 113%
CC1=CC(O)C2CC1C2(C)C (stereo not given) | 103% and 118%
O=C1c2ccccc2C(=O)c2sc(Nc3cccc(Cl)c3)nc21 | -52.8% (active)
N[C@H](C(=O)O)[C@@H]1CC(Cl)=NO1 | 21.5% [20 µM]
COc1ccc2nc3cc(Cl)ccc3c(NCCNc3c4ccc(Cl)cc4nc4ccc(OC)cc34)c2c1 | -94.7% (active)
NC(=O)/C=C/C(=O)c1c(Cl)cccc1Cl | -76.3% (active)
Cc1ccc2nc(-[n+]3cc4ccccc4cc3C)ccc2c1 | 103%
CC(=O)ON=C1C=CC(=C(C#N)c2ccccc2)C=C1 | 14%
CN=C(N)N/N=C(\C)c1ccc2c(c1)Cc1cc(/C(C)=N/NC(N)=NC)ccc1-2 | -49.9% (active)
O=C1C=CC(=O)N1C1c2ccccc2-c2ccccc21 | 57.8%

same assay, conditions: 100 µM

SMILES | growth
O=C(O)c1c(Cl)c(Cl)c(Cl)c(Cl)c1-c1c2cc(I)c(=O)c(I)c-2oc2c(I)c(O)c(I)cc12 | -80.7% (active)
O=C(Nc1cccc(Br)c1)Oc1cccc2cccnc12 | 15.4%

— PubChem BioAssay (NCI)
